# Test results from ChEMBL document CHEMBL4513216, “Probing the Open Global Health Chemical Diversity Library for Multistage-Active Starting Points for Next-Generation Antimalarials” (ACS Infect Dis, 2020).
# The campaign covered roughly 65,000 compounds. About 2,100 (3.2%) showed an effect of 50% or more. The median lay at about -52%. The entries come from a sample that favours strong results as a whole.
# System: Plasmodium falciparum
# Experiment: Screen against P. falciparum Asexual Blood Stage (ABS), at 5uM
# Type: functional, Dd2
# Settings: tested at 5 uM
row,Structure (SMILES),INHIBITION [%]
1,O=C1[C@H]2CN(C3CCOCC3)C[C@H]2CN1Cc1cccnc1,-28.2
2,Cc1ccc(-c2ccnc3cc(CC(=O)N4CCN(C)CC4)nn23)cc1,-116
3,CC(C)Oc1ncnc2c1CCN(Cc1ccc(F)cc1)CC2,70.8
4,O=C(c1ccnnc1)N1C[C@@H]2OCCN(CCN3CCCC3)[C@@H]2C1,-53.7
5,Cc1nc(-c2cc(Cl)c3c(c2)CC(CN)O3)c[nH]1 (stereo unspecified),83.7
6,O=C(Nc1cccnc1)[C@@H]1COC[C@H]2CN(C3CCCC3)C[C@H]21,-20.2
7,CC(C)CN1C[C@@H]2C[C@H](C(=O)Nc3cccnc3)[C@H](C1)O2,-48.5
8,Cc1cccc(CN2CCOCC3(CCN(C4CCOCC4)C3)C2)c1 (stereo unspecified),78.6
9,O=C(Nc1cccnc1)[C@H]1COC[C@H]2CN(C3CCCC3)C[C@H]21,12.5
10,O=C(c1cccnc1-n1cncn1)N1CCC(Nc2ccccc2)CC1,-86.3
11,COc1ccccc1CCN[C@@H]1c2ccccc2C2(CCNCC2)[C@H]1O,81.5
12,OC[C@@H]1[C@@H](c2ccccc2)CN2CCN(c3ccccn3)C[C@H]12,-63.3
13,CC[C@@H]1N(Cc2ccccn2)CCC[C@]12CCC(=O)N2CCOC,-116
14,Cn1cc(CN2C[C@H]3CN(c4cncnc4)C(=O)[C@H]3C2)cn1,-44.8
15,CC(=O)C1(c2ccccc2)CCN(C(=O)CC2CNCCO2)CC1 (stereo unspecified),-44.7
16,CC(C)c1nc(N2CCN3CCCC3C2)c2cnn(C)c2n1 (stereo unspecified),12.9
17,Cc1n[nH]c2c1C(c1ccc(O)cc1)SCC(=O)N2 (stereo unspecified),-12.2
18,c1cnc(N2CCOCC3(CCCN(Cc4cccs4)C3)C2)nc1 (stereo unspecified),-15.6
19,COc1c(C)cnc(CN2CCC(N(C)C(C)C(N)=O)CC2)c1C (stereo unspecified),78.2
20,CCc1ccccc1OCCN(C)C(=O)CN1CCCC1,75.4
21,CN(Cc1ccon1)c1nc(-c2ccccn2)nc2c1CCNCC2,76.3
22,Cc1cc(-c2ccc(C(C)N3CCCCC3)cc2)cnc1N (stereo unspecified),91
23,O=C(COc1coc(CN2CCCC2)cc1=O)Nc1cc(Cl)ccc1Cl,80.6
24,CC(C)(O)c1cn(C[C@H]2C[C@@H]3CCN2C[C@@H]3C(=O)N2CCOCC2)nn1,-62.4
25,O=C(c1ccnc(-n2cnnc2)c1)N1CCCC2(CCNC2)C1 (stereo unspecified),-120
26,CN1CCCCC1c1ncc2c(n1)CCN(CCCc1ccccc1)C2 (stereo unspecified),89.2

row,Structure (SMILES),INHIBITION [%]
1,Cc1csc([C@H]2C[C@H]3CN(Cc4cc(C)on4)CC[C@@H]3O2)n1,-109
2,CN(Cc1ccccn1)C1CCC[C@@H]2CN(CC3CC3)C[C@H]12 (stereo partly specified),69.5
3,Cc1cc(N2CCOC(c3ccccn3)C2)nc(N)n1 (stereo unspecified),75.1
4,COCCCN1CCCC12CCN(c1ncccn1)CC2,-22.9
5,Cc1nnc(N2CCNCC2)c(C(N)=O)c1C,-11.3
6,Cc1cccc(CN2CCC3(CCCN(CC(=O)N(C)C)C3)C2)n1 (stereo unspecified),-47.6
7,O=C1NC2(CCNCC2)CC1c1ccccc1 (stereo unspecified),-129
8,CO[C@H]1CN(Cc2ccc(C)o2)[C@@H]2CCCO[C@H]12,11.8
9,O=C(NCCOc1cccc(Cl)c1Cl)N1CCC2(CC1)OCCO2,-68.2
10,Cc1cc(NCCN)nc(-c2ccccc2O)n1,79.2
11,CC(C)N(C)Cc1cncc2c1CCN(CC1CC1)C2,-87.9
12,Cn1cc(CN2CC[C@@H]3[C@@H]2CCN3C(=O)Cc2cccc(F)c2)cn1,-39.1
13,CN1CCN([C@@H]2CN(C(=O)Cc3ccsc3)[C@@H]3CCCO[C@H]23)CC1,-66.9
14,Cc1cnc(N2C[C@H]3CCN(CC4CC4)C[C@@H]3C2)nc1,40.6
15,c1cc(CN2C[C@@H]3OCCN(CC4CCCO4)[C@@H]3C2)ccn1 (stereo partly specified),-111
16,CN1CCN(C(=O)Cc2ccc(S(=O)(=O)C(F)F)cc2)CC1,-85.3
17,CCc1ccccc1Nc1noc2c1CN(C(=O)CCOC)CC2,85.1
18,CC(Cn1cccn1)NCc1ccc(Cl)s1 (stereo unspecified),-30.2
19,NC(=O)CN1CCCN(C(=O)Cc2ccc(F)cc2)CC1,-158
20,Clc1ccccc1C1(c2ccnc(CC3CC3)n2)CCNCC1,87.8
21,Cc1noc(C)c1CN1CCO[C@H]2CN(CC3CC3)C[C@H]21,26.3
22,O=C1CO[C@H]2CN(Cc3ccccc3Br)C[C@@H]2N1,7.05
23,COCC1CN(c2ccc(C#N)c(Cl)c2)CCO1 (stereo unspecified),-35.5
24,O=C1NC2(CCCCC2)c2nnnn2-c2ccc(Br)cc21,-67.2
25,COc1cccc(CNCc2ccc(F)c(Cl)c2)c1O,80
26,c1cc(COC[C@H]2CCC[C@]23CNCCO3)ccn1,14.9

row,Structure (SMILES),INHIBITION [%]
1,CC(C)CN1CCC2(CCCNC2)C1=O (stereo unspecified),10.8
2,CN1CCCC(c2cccc(-c3cccc(F)c3)n2)C1 (stereo unspecified),74
3,CC(C)N1CCCC1c1nc(N(C)C)ncc1I (stereo unspecified),70.7
4,CC(C)N1CCCC(Cc2nccnc2Cl)C1 (stereo unspecified),-59.8
5,CCOC(=O)N1CCCC2(CCCNC2)C1 (stereo unspecified),-33
6,FC(F)(F)c1cc(C2CCNCC2)nc(-c2ccsc2)n1,89.2
7,Cc1noc(C)c1CN1CCN(C)c2ncccc2C1,-31.9
8,O=C(c1cccnc1)N1C[C@@H]2OCCN(CCN3CCCC3)[C@@H]2C1,-134
9,Cc1cnccc1N1CCN(C[C@]2(O)CCCN3CCCC[C@@H]32)CC1,75
10,Cc1nnc(NC(=O)CN2CCCC(c3ccn[nH]3)C2)s1 (stereo unspecified),85.8
11,CCCS(=O)(=O)N1CCOC2(CCCN(Cc3ccccn3)C2)C1 (stereo unspecified),-21.2
12,C[C@H]1C[C@@H]2CCN(Cc3nccs3)C[C@H]2O1,-9.59
13,c1cnc(N2CC[C@@H]3[C@@H]2CCN3Cc2cccs2)nc1,-56.7
14,Cc1cc(CN2CC[C@]3(C[C@@H](OCC(=O)N(C)C)CO3)C2)no1,-93
15,O=C(c1ccoc1)N1CCO[C@@H]2CNC[C@@H]21,-14.6
16,Fc1ccc2[nH]c3c(c2c1)CCN1C(c2ccncc2)N2CCC31CC2 (stereo unspecified),89.6
17,CN(C)CCCN(C)C1CCN(c2cccc(-c3cscn3)c2)CC1,81.2
18,O=S(=O)(NCC(c1ccsc1)N1CCCCCC1)c1cccs1 (stereo unspecified),85.5
19,Cc1[nH]c(C2(N)CCCCC2)nc(=O)c1C,-60
20,Cc1ccc(CN2CCC3(CC2)CCN(Cc2ccco2)CC3)cc1,91.7
21,Fc1cccc(N2CCCC3(C2)CN(c2ncccn2)CCO3)c1 (stereo unspecified),70.6
22,CN1CC[C@H](N(Cc2ccccc2)CC2CC2)C[C@H](O)C1,80.8
23,Cc1ccc(CNC(CN2CCN(C)CC2)c2ccccc2)cc1 (stereo unspecified),79.5
24,CCN(CC)CCN(C)c1nc(-c2ccc(Cl)cc2)nc2c1CNC2,88.3
25,CSc1ccccc1C(=O)C1CCCN(Cc2cc(C(C)C)[nH]n2)C1 (stereo unspecified),-93.2
26,Cc1nccc([C@@H]2C[C@@H]3CCN(Cc4cccs4)C[C@H]3O2)n1,-92.1

row,Structure (SMILES),INHIBITION [%]
1,COCC(O)CN(C)c1ccnc2cc(Br)ccc12 (stereo unspecified),94.4
2,O=S1(=O)N(c2ccccc2)C[C@@H](O)[C@]12CCNC2,-3.43
3,COc1cccc(C2SCC(=O)Nc3n[nH]cc32)c1OC(C)C (stereo unspecified),-75.3
4,COc1cccc(CC(C)NC(=O)NCCc2cccnc2)c1 (stereo unspecified),-58.4
5,O=C1[C@H]2CN(Cc3nccs3)C[C@H]2CN1c1cncnc1,-64.4
6,COc1ccc(CCN)cc1-c1ccc(C(N)=O)cc1,10.7
7,CCCNC(=O)c1cn(C(C)(C)C)c2ncccc12,-149
8,Cc1noc(C)c1CN1C[C@@H]2COC[C@@H](C(=O)N3CCCO3)[C@@H]2C1,-40.4
9,Cc1cc(S(=O)(=O)NCC2CNCCOC2)c(C)cc1Cl (stereo unspecified),75.4
10,Cn1cc(CN2C[C@@H]3OCCN(c4ncccn4)[C@@H]3C2)cn1,-106
11,Cc1cnc(C(=O)N2C[C@H]3CN(Cc4cccnc4)C[C@H]3C2)cn1,-8.02
12,c1cnnc(N2CCCC2CNc2ncnc3ccccc23)c1 (stereo unspecified),81.1
13,c1cnnc(N2CCCC2CNc2ncnc3sccc23)c1 (stereo unspecified),82
14,CS(=O)(=O)NCC1CCCN(Cc2ccccc2F)C1 (stereo unspecified),89.2
15,CC(C)N1CCO[C@H]2CN(C(=O)c3ccncc3F)C[C@H]21,-88.4
16,Cc1noc(C)c1CN1C[C@H](OCC(=O)N(C)C)[C@H]2OCCC[C@H]21,-72.7
17,Cc1cc(F)ccc1CN1CCC(O)(CN2CCCCC2)C1 (stereo unspecified),78.8
18,CC(C)N1CCC2(CC1)C(=O)N(c1cccnc1)c1ccc(F)cc12,65.4
19,Cc1noc(C)c1CN1C[C@@H]2C[C@H](C(=O)NCC3CC3)N(C)[C@@H]2C1,-8.05
20,Cc1nc(NCc2ccco2)nc2c1COCC21CCNC1 (stereo unspecified),21.7
21,Cc1sc2nc(CCN)nc(N(CCN(C)C)CC3CCCO3)c2c1C (stereo unspecified),70.2
22,Cc1noc(C)c1CN1CC[C@@H]2O[C@@H](COCC3CC3)CC[C@@H]21,0.666
23,O=C(Cc1cccnc1)N1C[C@@H]2CC[C@H]1CN(Cc1ccc(F)cc1)C2,-13.8
